Laboratory results taken from PubChem BioAssay AID1159580 (chemical genetic matrix, 2015).
Values joined by “and” are separate entries in the source; they are usually repeats but may differ in a detail not shown here. Equal entries are not always repeated. The campaign covered roughly 5,500 compounds. About 2,000 (36%) were called active. Inconclusive results (about 18%) are left out. Cut-off read from the data, not from the text of the source: active = normalized growth mostly below about 0.91 (no sharp cut-off); inconclusive = no clear call, values can overlap the other calls; inactive = mostly above about 0.92. Some of the results follow.

Experiment: chemical genetic growth profiling, strain panel (AID 1159580);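 note: tested at 20 µM; growth read once vehicle control cultures reached saturation at 30 °C; 1 = growth at the plate median or of vehicle wells; lower values mean less growth of the strain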
Details: S. cerevisiae deletion strains, growth OD

Measured: normalized growth

C[C@@H]1CC[C@H]2C(C)(C)C3CC12CC[C@@]3(C)O (stereo partly specified)
inactive: locus YAL021C, strain ccr4, active compounds read low 0.942 | locus YAL026C, strain drs2, active compounds read low 0.918 | locus YBR021W, strain FUR4, active compounds read low 0.935 | locus YBR171W, strain sec66, active compounds read low 0.962 | locus YBR229C, strain ROT2, active compounds read low 1.02 | locus YCL029C, strain bik1, active compounds read low 1.01 | locus YCL061C, strain MRC1, active compounds read low 0.952 | locus YCL069W, strain vba3, active compounds read low 0.977 | locus YCR088W, strain abp1, active compounds read low 0.976 | locus YDL035C, strain GPR1, active compounds read low 0.979 | locus YDL040C, strain nat1, active compounds read low 0.952 | locus YDL074C, strain BRE1, active compounds read low 0.913 | locus YDL101C, strain DUN1, active compounds read low 0.988 | locus YDL185W, strain tfp1, active compounds read low 0.99 | locus YDR001C, strain nth1, active compounds read low 1.01 | locus YDR101C, strain arx1, active compounds read low 0.939 | locus YDR150W, strain NUM1, active compounds read low 1.02 | locus YDR162C, strain NBP2, active compounds read low 1 | locus YDR318W, strain mcm21, active compounds read low 0.95 | locus YDR334W, strain swr1, active compounds read low 1 | locus YDR335W, strain msn5, active compounds read low 0.928 | locus YDR388W, active compounds read low 0.969 | locus YDR502C, strain sam2, active compounds read low 0.924 | locus YEL037C, strain rad23, active compounds read low 0.973 | locus YER110C, active compounds read low 0.984 | locus YER167W, strain BCK2, active compounds read low 0.948 | locus YGL078C, strain dbp3, active compounds read low 0.955 | locus YGL167C, strain pmr1, active compounds read low 1.01 | locus YGL227W, strain vid30, active compounds read low 0.969 | locus YGL248W, strain PDE1, active compounds read low 0.968 | locus YGR135W, strain pre9, active compounds read low 0.922 | locus YGR252W, strain gcn5, active compounds read low 0.97 | locus YHR013C, strain ard1, active compounds read low 0.961 | locus YHR030C, strain SLT2, active compounds read low 0.93 and 0.993 | locus YHR079C, strain IRE1 (second series), active compounds read low 1.02 | locus YHR079C, strain IRE1, active compounds read low 0.99 | locus YHR094C, strain hxt1, active compounds read low 0.992 | locus YHR129C, strain ARP1, active compounds read low 0.968 | locus YHR200W, strain rpn10, active compounds read low 0.941 | locus YIL066C, strain RNR3, active compounds read low 0.937 | locus YIL073C, strain SPO22, active compounds read low 0.974 | locus YIL125W, strain kgd1, active compounds read low 0.959 | locus YIR030C, strain dcg1, active compounds read low 0.987 | locus YJL092W, strain hpr5, active compounds read low 0.968 | locus YJL095W, strain BCK1, active compounds read low 0.927 and 1.01 | locus YJL115W, strain asf1, active compounds read low 0.996 | locus YJL134W, strain LCB3, active compounds read low 1.01 | locus YJL154C, strain vps35, active compounds read low 0.983 | locus YJL168C, strain set2, active compounds read low 0.986 | locus YJL187C, strain SWE1 (second series), active compounds read low 0.986 | locus YJR043C, strain POL32, active compounds read low 0.97
active: locus YAL030W, strain snc1, active compounds read low 0.884 | locus YBL061C, strain skt5, active compounds read low 0.754 | locus YBR009C, strain hhf1, active compounds read low 0.658 | locus YBR023C, strain chs3, active compounds read low 0.7 | locus YBR231C, strain swc5, active compounds read low 0.862 | locus YBR279W, strain paf1, active compounds read low 0.907 | locus YCL011C, strain gbp2, active compounds read low 0.811 | locus YCL016C, strain dcc1, active compounds read low 0.859 | locus YDL005C, strain med2, active compounds read low 0.848 | locus YDL192W, strain arf1, active compounds read low 0.872 | locus YDR137W, strain rgp1, active compounds read low 0.67 | locus YDR159W, strain sac3, active compounds read low 0.603 | locus YDR195W, strain ref2 0.318 | locus YDR297W, strain sur2, active compounds read low 0.906 | locus YDR392W, strain spt3, active compounds read low 0.301 | locus YEL003W, strain gim4, active compounds read low 0.848 | locus YEL061C, strain CIN8 (second series), active compounds read low 0.875 | locus YEL061C, strain CIN8, active compounds read low 0.917 | locus YER015W, strain faa2, active compounds read low 0.86 | locus YER016W, strain bim1, active compounds read low 0.904 | locus YER111C, strain swi4, active compounds read low 0.77 | locus YER155C, strain BEM2 (second series), active compounds read low 0.74 | locus YER155C, strain BEM2, active compounds read low 0.876 | locus YFR010W, strain ubp6, active compounds read low 0.863 | locus YGL086W, strain mad1, active compounds read low 0.911 | locus YGL173C, strain kem1, active compounds read low 0.795 | locus YGL240W, strain doc1, active compounds read low 0.805 | locus YGL253W, strain hxk2, active compounds read low 0.897 | locus YHR027C, strain rpn1, active compounds read low 0.888 | locus YHR142W, strain chs7, active compounds read low 0.605 | locus YJL095W, strain BCK1 (second series), active compounds read low 0.699 | locus YJL129C, strain trk1, active compounds read low 0.859 | locus YJL164C, strain tpk1, active compounds read low 0.753 | locus YJL166W, strain qcr8, active compounds read low 0.669 | locus YJL187C, strain SWE1, active compounds read low 0.833
